# Bioassay records (PubChem)
# Most compounds without a hit are left out; they make up all but 3% or so of the library.
# Bfl-1 A1 inh: inhibitors of the anti-apoptotic protein A1, read as caspase activation; MEF A1-2A-BIM cells, Caspase-Glo 3/7 luminescence, 3 h; percent of clofoctol response, vehicle zero; caspase activation, % (test concentration not listed); 330,000 tested, 0.066% active; AID 2462;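 active = over half of replicate activation scores above 10%, or exactly half above 10 with the replicate mean above 10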
# CHT allo act: allosterically activates the human high affinity choline transporter | 310,000 tested, 0.49% active | B-score at 10 µM | Q9GZV3 | CHT-expressing cells, membrane potential dye, choline EC20; hits give high values; LV-AA mutant CHT in HEK293 cells | AID 488977;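 active = initial fluorescence not abnormally high and integrated response B-score, plate-corrected, over 3 SD above library mean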
# Target sequence (Q9GZV3 whole entry, looked up): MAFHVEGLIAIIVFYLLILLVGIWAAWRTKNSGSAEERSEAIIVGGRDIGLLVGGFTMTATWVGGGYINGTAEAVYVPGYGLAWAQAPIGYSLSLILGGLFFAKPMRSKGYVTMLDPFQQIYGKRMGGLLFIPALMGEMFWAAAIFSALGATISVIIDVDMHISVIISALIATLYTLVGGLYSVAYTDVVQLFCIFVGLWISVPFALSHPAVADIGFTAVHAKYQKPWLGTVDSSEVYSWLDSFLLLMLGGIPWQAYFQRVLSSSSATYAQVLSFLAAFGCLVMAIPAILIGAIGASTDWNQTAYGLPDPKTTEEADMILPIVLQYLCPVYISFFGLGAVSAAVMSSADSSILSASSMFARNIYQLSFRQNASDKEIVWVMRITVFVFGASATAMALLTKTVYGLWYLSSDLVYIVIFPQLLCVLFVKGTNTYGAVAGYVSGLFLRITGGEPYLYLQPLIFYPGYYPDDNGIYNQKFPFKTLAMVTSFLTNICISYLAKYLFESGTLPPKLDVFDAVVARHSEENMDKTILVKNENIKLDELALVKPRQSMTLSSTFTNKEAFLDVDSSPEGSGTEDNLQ
# NLRP3 yeast inh: inhibitors of NALP3 inflammasome in yeast; Yeast reconstituted NLRP3/ASC/caspase-1, beta-gal luminescence, 24 h; inhibition, % at 10 µM; 330,000 tested, 0.39% active; AID 2825;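 active = inhibition of 50% or more; inactive = inhibition below 50%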;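 also: plate controls were induced DMSO wells for no effect and uninduced yeast grown without galactose for full effect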
# SUMO Mot1 rescue: blocks SUMOylation pathway, rescuing yeast Mot1-301 growth; AID 2716; 320,000 tested, 1% active; S. cerevisiae Mot1-301 growth rescue, ATP luminescence, 38.5C; percent above DMSO median, 100 means doubled; growth rescue, % at 18.8 µM;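 active = every valid replicate shows activation above 250% relative to neutral control wells; inactive = the rest, any valid replicate at or below 250%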;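 also: OY570 slx delta 5 strain wells were the positive control but not used for scaling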
# CHT block: inhibits the human high affinity choline transporter. 310,000 tested, 0.86% active. CHT-expressing cells, membrane potential dye, choline response; hits give low values. B-score at 10 µM. AID 488975;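 active = B-score over 3 SD under the library average, and starting fluorescence ratio not unusually high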;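 also: choline stimulus applied at its EC90 after an EC20 pre-addition; B-score computed on integrated fluorescence ratio after choline addition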
# NALP1 yeast inh: blocks the NALP1 inflammasome reconstituted in yeast. S. cerevisiae NALP1/ASC/caspase-1 growth, X-gal OD620, 72 h. 280,000 tested, 0.61% active. inhibition, % at 10 µM; in the data active = inhibition mostly above about 24%, no sharp cut-off; inactive = mostly below about 32%
# Yeast Mot1 SUMO: yeast SUMO pathway inhibition in dose response | shares compounds with SUMO Mot1 rescue | S. cerevisiae Mot1-301 galactose growth, ATP luminescence, 24 h; -100 = growth of slx-deleted rescue strain | growth activity, percent, % at 42 µM | 2,300 tested, under 10 active;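 active = Signal drops as the depositor expects, and the fitted half-maximal dose is no more than ten times the top valid tested dose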;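 also: more negative values mean stronger growth rescue toward the control strain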
# Starred values were filed as active, the others as inactive; i = inactive; / = no result given; + = active, no number.
SMILES,Bfl-1 A1 inh,CHT allo act,NLRP3 yeast inh,SUMO Mot1 rescue,CHT block,NALP1 yeast inh,Yeast Mot1 SUMO
O=C1CC(=O)N(Cc2ccccc2)C(=S)N1,1,i,5,-22,i,9,/
Cc1ccc2c(c1)C1CN(C)CCC1N2C(=O)c1cccnc1Cl (stereo not drawn),0,i,-25,-6,i,/,/
COC(=O)c1cn(C(=O)c2cccc3ccccc23)c2ccccc12,1,i,15,490*,i,/,-1
CC1CN=C(NCc2ccccc2)S1 (stereo not drawn),0,i,9,679*,i,23,0
COc1ccc(OCC(=O)N2CCN(Cc3nc4cc([N+](=O)[O-])ccc4n3C)CC2)cc1,0,i,-3,-9,i,/,/
O=c1[nH]c(O)c(N=Nc2cc([N+](=O)[O-])ccc2O)c(=O)[nH]1,0,i,/,649*,i,-15,0
Cc1cccc(N=Nc2ccc(N(C)C)cc2)c1,-3,i,45,736*,i,24,0
Cc1cc(Oc2cc(NN3CCCCC3)c([N+](=O)[O-])cc2[N+](=O)[O-])ccc1[N+](=O)[O-],0,i,19,752*,i,-2,0
CCOC(=O)C1=C(N)OC2=C(C(=O)CCC2)C12C(=O)N(C)c1ccccc12 (stereo not drawn),0,i,10,5,i,24,/
CN1C(=O)C(=Cc2cn(CC(=O)N3CCCC3)c3ccccc23)C(=O)N(C)C1=O,0,i,24,+,i,-10,1
COC(=O)C1=C(c2ccc(C(C)=O)cc2)C[C@@H]2CC[C@H]1N2C(=O)NCc1ccc(F)cc1,0,/,8,-10,/,/,/
CCc1cc(=O)[nH]c(SCCCF)n1,0,i,21,282,i,18,/
CCOP(=O)(OCC)C(NC(=O)c1cccc([N+](=O)[O-])c1)C(Cl)(Cl)Cl (stereo not drawn),2,i,2,710*,i,/,0
Cc1cccc(C#N)c1,0,/,-1,240,/,/,/
C[C@H]1C(=O)O[C@@H]2CCN3CC=C(COC(=O)[C@](C)(O)[C@]1(C)O)[C@H]23,1,i,9,-12,i,/,/
COC(=O)C1CN(C#N)N(c2ccc(Cl)cc2)C12c1ccccc1-c1ccccc12 (stereo not drawn),0,i,10,792*,i,13,-2
Oc1ccc(CC2(N3CCCC3)CCCCC2)cc1,-2,i,2,58,i,-2,/
N#Cc1ccc(NC(=O)CN2C(=O)NC3(CCCCCCC3)C2=O)cc1Cl,0,/,7,-18,/,/,/
O=[N+]([O-])c1ccccc1CN1CC=C(c2ccc(F)cc2)CC1,-1,i,5,+,i,25,1
CCOP(=O)(OCC)C(NC(=O)c1cccc(C)c1)C(Cl)(Cl)Cl (stereo not drawn),0,i,14,971*,i,28,0
CN(c1ccc(OCC(=O)N2CCN(C/C=C/c3ccccc3)CC2)cc1)S(=O)(=O)c1cccs1,-1,i,11,-11,i,4,/
COc1ccc(C(=O)C2CCCN(Cc3ccc(F)cc3F)C2)cc1F (stereo not drawn),0,i,22,29,i,-18,/
COc1cccc(C2C([N+](=O)[O-])=C(N)Oc3c2c(=O)oc2ccccc32)c1 (stereo not drawn),0,i,5,6,i,-4,/
COc1cc(/C=C2\C(=O)NC(=O)N(c3ccccc3)C2=O)c([N+](=O)[O-])cc1OC,/,/,/,-10,/,10,/
CC(=O)N1CC(=O)Nc2ccc(Cl)cc2C1c1ccccc1 (stereo not drawn),0,i,3,+,i,30,1
C=C1C2C[C@@]3([C@@H]1O)[C@@H](C[C@@H]2O)[C@@]12C4[C@@H]3C[C@@H]1[C@@](C)(CC[C@@H]2O)CN4CC,1,i,13,405*,i,/,0
c1cncc(CNC2CCCCC2)c1,0,i,17,-13,i,0,/
